Where “and” joins values, the source holds several entries; their conditions need not be identical. Equal values may be shown once. Screen size: about 260,000 compounds; about 1,500 (0.58%) were called active. Inconclusive results (about 5%) are left out.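 How the source made its calls: active means inhibition above a set limit at one or more doses, reproduced on every date tested; inconclusive means results disagree between test dates, or hit never tested in dose response; inactive means the rest.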 These entries were drawn from the full list. Entries with a potency or affinity are not part of this list.
Each compound was assayed against Virion infectivity factor (Human immunodeficiency virus type 1 group M subtype B (isolate BH10)) + Virion infectivity factor (Human immunodeficiency virus type 1 group M subtype B (isolate BRU/LAI)) + Virion infectivity factor (Human immunodeficiency virus type 1 group M subtype B (isolate PCV12)) + Virion infectivity factor (Human immunodeficiency virus type 1 group M subtype B (isolate HXB2)) + DNA dC->dU-editing enzyme APOBEC-3G (Homo sapiens) (UniProt P69720+P69721+P69722+P69723+Q9HC16) (assay: HIV-1 Vif–A3G interaction blockers – biochemical, TR-FRET, GST-Vif 1-94, biotin-A3G peptide, dose response retest, primary screen (AID 1117319;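 further: Vif residues 1-94 fused to GST binding biotinylated APOBEC3G peptide 110-148; 0% = full assay without inhibitor and 100% = GST in place of GST-Vif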)). Details: TR-FRET GST-Vif / biotin-A3G peptide binding; active compounds read high.

inhibition, inactive:
COc1cc(/C=N/N=C(\N)c2nonc2N)cc(OC)c1O 16.4%
CCCc1nn2c(=O)cc(O)nc2s1 3.77%
CCCNc1nc(C)c(C(C)=O)cc1C#N 29.1%
Cc1nn(C)c(Oc2cccc(C(F)(F)F)c2)c1C#N 1.09%
CNc1nc(C)c(C(=O)c2ccc(Cl)cc2)s1 -4.16%
CCC(NC(=O)c1ccccc1NC(=O)c1ccc(C)cc1)C(=O)O (configuration not stated) 2.64%
Cc1ccc2c(c1)C(c1ccc(F)cc1)N(C(=O)C1CC1)CC(=O)N2 (configuration not stated) -2.57%
CC(=O)c1ccc(N2CCC(C(=O)O)CC2)cc1 6.29%
CC(=O)c1ccc2c(c1)CCN2 9.69%
Cc1ccc2c(c1)C(c1ccccc1)N(C(=O)C(C)C)CC(=O)N2 (configuration not stated) 1.62%
COC(=O)c1cc(=O)nc2scc(C)n12 5.72%
C=C1[C@@H](C)C2[C@H](Cc3ccccc3)NC(=O)[C@]23OC(=O)CC[C@H](O)CCC[C@H](C)C/C=C/[C@H]3[C@@H]1O (some centres not stated) 6.17%
CC(C)OP(=O)(c1ccc(N(C)C)cc1)C(O)c1ccc(N(C)C)cc1 (configuration not stated) -8.7%
CC(C)COP(=O)(OCC(C)C)C(O)c1ccc(N(C)C)cc1 (configuration not stated) 12.4%
O=C(O)c1ccc2c(c1)C(=O)N(c1cccc(S(=O)(=O)Nc3cccc(C(F)(F)F)c3)c1)C2=O 25.9%
CCOC(=O)C1=C(C)N=C2SC(C(=O)OC)=CC(=O)N2C1c1cccc(OC)c1 (configuration not stated) 0.81%
CCOC(=O)C1=C(C)N=C2SC(C(=O)OC)=CC(=O)N2C1c1ccc(OC)cc1 (configuration not stated) 7.8%
N#Cc1ccc(N2CCCNCC2)nc1 -3.01%
COc1ccc2oc(C(=O)N3CCCc4ccccc43)c(C)c2c1 0.82%
CC1CCC(NC(=O)C2CCN(c3nc4ccccc4s3)CC2)CC1 (configuration not stated) 7.57%
CC1CCCCN1Cc1ccc(N)cc1 (configuration not stated) -2.03%
CN(C)c1ccc(CN2CCCCCC2)cc1 8.55%
COc1ccc(C2NC(Cc3ccccc3)(C(=O)O)C3C(=O)N(c4ccccc4OC)C(=O)C23)cc1 (configuration not stated) -0.26%
CCOC(=O)c1cnc2nc(SC)nn2c1N 4.24%
COCCn1c(Sc2nc(C)cs2)nc2c1c(=O)[nH]c(=O)n2C -3.29%
C=CCn1c(N2CCOCC2)nc2c1c(=O)[nH]c(=O)n2C 1.7%
C=CCn1c(N2CCCC2)nc2c1c(=O)[nH]c(=O)n2C -1.68%
C=CCn1c(Sc2nnc(C)s2)nc2c1c(=O)[nH]c(=O)n2C 3.94%
CC(=O)Nc1ccc(NC(=S)NC(=O)C2CC2)cc1 0.52%
CC(=O)Nc1ccc(NC(=O)CN2CCN(c3ccccn3)CC2)cc1 -2.22%
Cn1nc(C(=O)Nc2ccccc2N2CCCC2)c2ccccc2c1=O 1.83%
O=c1nc2s/c(=C\c3ccco3)c(=O)n2nc1Cc1ccc(F)cc1 23.6% and -1.42%
COc1cccc(/C=c2\sc3nc(-c4cccs4)nn3c2=O)c1OC 21.5%
COc1ccc(OC)c(/C=c2\sc3nc(-c4cccs4)nn3c2=O)c1 10.3%
Cc1ccc(/C=c2\sc3nc(-c4cccnc4)nn3c2=O)cc1 8.43%
CCCOc1ccc(/C=c2\sc3ncnn3c2=O)cc1 3.82%
CCCOc1ccc(/C=c2\sc3nc(-c4ccco4)nn3c2=O)cc1OCC 8.17%
COc1ccccc1/C=c1\sc2nc(-c3ccco3)nn2c1=O 31.4%
COc1ccccc1/C=C/C=c1\sc2nc(=O)c(Cc3ccccc3)nn2c1=O 26.2%
COc1ccc(/C=C2\S/C(=N/S(=O)(=O)c3cccs3)NC2=O)cc1 7.65%
CCCNC(=O)CN1C(=O)NC(CCc2ccccc2)C1=O (configuration not stated) -6.24%
NC(=O)c1cc(S(=O)(=O)NCCCc2ccccc2)cs1 3.6%
COc1ccc(Nc2nc(C)cc(=O)[nH]2)c(OC)c1 10.4%
CCOC(=O)C1=C(N)OC2=C(C(=O)CCC2)C1c1cccs1 (configuration not stated) 1.36%
COC(=O)C1=C(N)OC2=C(C(=O)CC(C)(C)C2)C1c1cccs1 (configuration not stated) 12.5%
O=C(C(=NNc1ccccc1)c1ccccc1)c1ccccc1 -6.13%
Oc1ccccc1C=NNC(=S)NN=Cc1ccccc1O -0.1%
COc1cc(/C=N/N=C(/C(=O)c2ccccc2)c2ccccc2)cc(OC)c1O 1.68%
Oc1ccccc1/C=N/Nc1ccccc1 3.4%
O=C1C=CC(=O)N1CCCCCCCCCCN1C(=O)C=CC1=O -0.57%
O=S(=O)(NC1CCCC1)c1ccc(F)cc1F 21.1%
COc1ccc(C(=O)NC(C)c2nnc(SCC(=O)Nc3nc(C)cs3)n2C)cc1 (configuration not stated) 5.71%
COc1cc(NS(=O)(=O)c2ccc(NC(=O)/C=C/c3ccc([N+](=O)[O-])cc3)cc2)ncn1 7.89%
CN1C(=O)CSC1=Nc1cccc(C(=O)O)c1 -5.13%
CN1C(=O)/C(=C/c2ccco2)SC1=Nc1ccc(N2CCOCC2)cc1 25%
CCCCn1c(N)c(N(CCC(C)C)C(=O)CSc2nnc(C)s2)c(=O)[nH]c1=O 2.42%
CC(=O)c1ccc(N2CCN(c3ccc(C(N)=O)cc3[N+](=O)[O-])CC2)cc1 15.8%
COc1ccc(N2CCN(c3ccc(C(N)=O)cc3[N+](=O)[O-])CC2)cc1 -3.87%
O=C(OCc1ccco1)c1cccnc1 -2.16%
Cc1ccc(Cc2c(-c3ccccc3)nc3cc(C)ccn23)cc1 -4.74%
CCCC(=O)Nc1nnc(Sc2ccc(N(C)C)cc2)s1 2.88%
CCC(=O)Nc1nnc(Sc2ccc(N(C)C)cc2)s1 2.99%
COCCSc1nnc(NC(=O)COC)s1 -0.26%
O=C1c2cccnc2C(Nc2ccccc2Br)N1Cc1ccco1 (configuration not stated) 9.8%
O=C1c2cccnc2C(Nc2cccc(F)c2)N1Cc1ccco1 (configuration not stated) -1.27%
Cc1cc(C(=O)COC(=O)c2ccc[nH]c2=O)c(C)n1C1CC1 13%
NC(=S)NNC(=O)c1cc(C(F)(F)F)cc(C(F)(F)F)c1 1.55%
Cc1ccc2[nH]cc(S(=O)(=O)c3ccc(C(C)C)cc3)c(=O)c2c1 -10.1%
CN(Cc1ccno1)C(=O)CC1C(=O)NCCN1CC(c1ccccc1)c1ccccc1 (configuration not stated) -5.42%
Cc1ccc(NCN2C(=O)C3C4C=CC(C4)C3C2=O)cc1 (configuration not stated) 6.77%
O=C1C2C3C=CC(C3)C2C(=O)N1CNc1ccccc1 (configuration not stated) 2.49%
Cc1ccc(NC(=O)CSc2nc(C)c(C)c(C)n2)c([N+](=O)[O-])c1 -0.85%
CCOC(=O)C1=C(C)N=C(/N=C/N(C)C)SC1c1ccccc1 (configuration not stated) 18.8%
COc1ccccc1NC(=O)Cn1c(CCC(=O)O)ccc1-c1ccccc1 -8.03%
O=C(O)CCc1ccc(-c2ccccc2)n1CC(=O)O 6.57%
O=S(=O)(Nc1ccc2c(c1)OCCO2)c1ccc2oc3ccccc3c2c1 -4.26%
Cc1ccc(C(=O)Nn2c(O)c(C=C3N=c4ccccc4=N3)sc2=S)cc1 0.29%
O=C(CCNC(=O)N1CC(=O)Nc2ccccc21)NCc1ccccc1Cl 2.33%
COCCN1CC(C(=O)NCc2ncccc2C)CCC1=O (configuration not stated) 0.7%
O=c1oc2ccc([N+](=O)[O-])cc2c(N2CCOCC2)c1[N+](=O)[O-] -2.71%
COC(=O)Cc1cc(=O)n(-c2ccccc2)[nH]1 20.8%
COc1ccc(-c2cc(=O)n(-c3nc4ccccc4[nH]3)[nH]2)cc1 10.5%
COCCSc1nc2c(c(=O)[nH]c(=O)n2C)n1CCC(C)C 2.86%
Cc1ccc(N(CCO)C(=S)Nc2ccccc2)cc1 1.36%
O=C(c1cc(-c2ccccc2)nn1-c1ccccc1)N1CCN(S(=O)(=O)c2ccc(F)cc2)CC1 -4.9%
CCOC(=O)c1c(C)oc2c1c(C=NCC1CCCO1)c(O)c1ccccc12 (configuration not stated) 25.6%
CCOC(=O)c1c(C)oc2c1c(C=NCCO)c(O)c1ccccc12 14.7%
CNS(=O)(=O)c1cccc(C(=O)OCC(=O)c2ccc3[nH]c(=O)[nH]c3c2)c1 4.94%
COc1ccccc1NC(=S)NC(NC(C)=O)C(Cl)(Cl)Cl (configuration not stated) -2.68%
O=C(CCC(=O)N1CCN(c2ccccc2F)CC1)c1ccc(F)cc1 0.58%
Cc1cccn2c(=O)nc(SCC(=O)N3CCCCC3)nc12 -0.7%
Cc1cc(=O)n2nc(-c3ccc(C(F)(F)F)cc3)sc2n1 0.75%
CCN(CC)S(=O)(=O)c1ccc(/C=C/C(=O)Nc2ccccc2N2CCOCC2)cc1 28.5%
CCOc1ccc(/C=C/C(=O)Nc2ccc(N3CCOCC3)cc2)cc1 3.96%
CCNC(=O)COC(=O)c1ccc(S(=O)(=O)N2CCCCCC2)cc1 -4.99%
CC(C)Cc1cc(C(=O)N2CCC(N3CCC(C(=O)N4CCOCC4)CC3)CC2)n[nH]1 12.3%
CCCCN(C)C(=O)c1nc2ccccn2c1CN1CCN(c2ccccn2)CC1 -11.9%

Source: PubChem BioAssay AID1117319 (Southern Research Institute, 2015)
